Experimental data taken from PubChem BioAssay (NCATS).
Results filed as inconclusive are left out. A number with no mark means an inactive call. Calls come from the whole dose curve; as a rule, active = well fitted inhibition curve with a large enough effect; inconclusive = small, poorly fitted or top-dose-only effect; inactive = flat fitted curve, though single readings scatter.
% is set by controls: 0 for no effect and ±100 for the full control effect.

What follows are molecules tested against Calcium and integrin-binding protein 1 (Homo sapiens) (UniProt Q99828) (assay: Primary qHTS for Identification of Calcium Integrin Binding Protein 1 (CIB1) Competitor (AID 1508620;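 note: GST tagged CIB1 binding a fluorescein labelled alphaIIb integrin peptide tracer; top concentration of the series differs between compounds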)). Settings: CIB1-GST / FITC-alphaIIb peptide fluorescence polarization; series mostly up to 114 µM; activity change, negative = inhibition: at the top concentration.
Sequence of Calcium and integrin-binding protein 1 (Homo sapiens) (Q99828 whole entry, looked up): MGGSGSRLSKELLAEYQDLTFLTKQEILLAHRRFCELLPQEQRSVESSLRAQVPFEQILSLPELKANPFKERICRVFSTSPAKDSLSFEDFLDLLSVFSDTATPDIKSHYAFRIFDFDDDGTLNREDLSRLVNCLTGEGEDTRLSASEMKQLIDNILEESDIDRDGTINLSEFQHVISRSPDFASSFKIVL
How it was run: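 CIB1-GST (1 uM final) and compound incubated 15 min at room temperature before adding FITC-alphaIIb peptide tracer (100 nM final). Competition for binding read by fluorescence polarization (ex 480, em 540) after another 15 min at room temperature.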
O=C(/C=C/c1cccnc1)Nc1cccc([S+](=O)([O-])Nc2ccccc2F)c1 was tested, and the “activity change, negative = inhibition” value was -3.4%. For O=C1CCCC2=C1C(c1[nH]ncc1Cl)N=C(Nc1nc3cc(F)ccc3o1)N2 (centres undefined), the “activity change, negative = inhibition” value was -2.71%. COc1ccc(NS(=O)(=O)c2ccc3c(c2)CCC(=O)N3)cc1 was tested, and the “activity change, negative = inhibition” value was 7.41%. With O=C(Cc1ccc(Cl)c(Cl)c1)Nc1ccc([S+](=O)([O-])Nc2ccccn2)cc1 the “activity change, negative = inhibition” value was -11.4%. With Cc1cc(C)nc(NC(=S)N2CCN(c3ccc(Cl)nn3)CC2)c1 the “activity change, negative = inhibition” value was 0.476%. In the case of Cc1c(C(=O)OCC2CCCCO2)[nH]c2c1C(=O)CC(c1ccco1)C2 (centres undefined), the “activity change, negative = inhibition” value is reported as -21.8%. In the case of Cc1cc(C)n2ncc(C(=O)NC3CCCCC3)c2n1, the “activity change, negative = inhibition” value is reported as 1.89%. With c1coc(-c2ccc3ncnc(NCc4cccs4)c3c2)c1 the “activity change, negative = inhibition” value was -14.8%. In the case of NC(=O)C1CCN(c2nc(-c3ccccc3C(F)(F)F)cs2)CC1, the “activity change, negative = inhibition” value is reported as 0.958%. With Cc1cc(C)nc(NC(=S)N2CCN(c3nccc4occc34)CC2)c1 the “activity change, negative = inhibition” value was -8.62%. CN1CCOc2cc(S(=O)(=O)N3CCN(S(=O)(=O)c4c(F)cccc4F)CC3)cnc21 was tested, and the “activity change, negative = inhibition” value was 5.26%. With COc1cccc(C2c3c(ncn(-c4ccc(C#N)cc4)c3=N)Oc3ccc4ccccc4c32)c1 (centres undefined) the “activity change, negative = inhibition” value was 10.1%. In the case of O=C(c1ccccc1O)N(Cc1ccccc1)Cc1cccs1, the “activity change, negative = inhibition” value is reported as -2.28%. O=C(Nc1ccc(Cl)c(Cl)c1)Nc1cccc(-c2ccncc2)n1 was tested, and the “activity change, negative = inhibition” value was 6.27%. O=C1CCc2cc([S+](=O)([O-])NC3CCOCC3)ccc2N1 was tested, and the “activity change, negative = inhibition” value was 2.54%. Cc1ccc2nc3sc(C(=O)Nc4ccncc4)cc3cc2c1 was tested, and the “activity change, negative = inhibition” value was -1.51%. In the case of CC(=O)Nc1sc2c(c1C(O)c1nc3ccccc3s1)CCN(C(C)C)C2 (centres undefined), the “activity change, negative = inhibition” value is reported as -1.12%. O=[S+]([O-])(c1ccc2c(c1)OCCO2)N1CCN([S+](=O)([O-])c2c(F)cc(O)cc2F)CC1 was tested, and the “activity change, negative = inhibition” value was -0.145%. For COc1ccnc(NC(=S)N2CCN(c3cccc(Cl)c3Cl)CC2)c1, the “activity change, negative = inhibition” value was -16.1%. With NC(=O)C1CCN(c2nc(-c3cccc(Br)c3)cs2)CC1 the “activity change, negative = inhibition” value was 2.65%. With CCCCN(CCCNC(=S)NCCCc1cnc[nH]1)c1ccc(Br)cn1 the “activity change, negative = inhibition” value was -3.53%. CCOc1ccc(C(C)CNC(=O)c2cc3sccc3n2Cc2ccccc2)cc1OCC (centres undefined) was tested, and the “activity change, negative = inhibition” value was 8.61%. In the case of Cc1cc(C)c(C)c(S(=O)(=O)N2CCN(S(=O)(=O)c3ccc4c(c3)OCCO4)CC2)c1C, the “activity change, negative = inhibition” value is reported as -2.41%. For O=C(Nc1cccc(Cc2ccccc2)n1)c1ccc(-c2cccc([N+](=O)[O-])c2)o1, the “activity change, negative = inhibition” value was 1.05%.
